About 83,000 compounds went through this panel and 20% of them were active in at least one assay; those are over-represented in the sample as a whole.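 A percent growth of 40 corresponds to 60% growth inhibition; 0 means no net growth; -100 means all cells died. Active threshold: below 10.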 Calls of active or inactive are those of the source.
Each compound was assayed on OVCAR-4 ovarian (assay: NCI-60 one-dose screen, 48 h (100 = growth as untreated, 0 = no growth, -100 = all killed)). Conditions: 10 µM unless noted.

SMILES | growth
COc1ccc(-c2nc(-c3cc(OC)cc(OC)c3)[nH]c2-c2ccc(OC)cc2)cc1 | 59.7% (inactive)
N#Cc1nc(-c2cccc(Br)c2)cc(-c2ccc(Nc3nc(N4CCCCC4)nc(N4CCCCC4)n3)cc2)c1N | -53.8% (active)
NC(N)=N/N=C\c1ccc(OCc2ccccc2)cc1 | 56.8% (inactive)
CCN(CC)CCC(CNc1ccnc2cc(Cl)ccc12)c1ccc(O)cc1 (centres undefined) | 91.4% (inactive)
COS(=O)(=O)CCN(CCOS(C)(=O)=O)S(C)(=O)=O | 107% (inactive)

Each compound was assayed on SK-OV-3 ovarian in the same assay as above. Conditions: 10 µM unless noted.

SMILES | growth
COc1ccc(-c2cn(-c3cccc(C(=O)/C=C/c4ccc(O)c(OC)c4)c3)c(=O)[nH]2)cc1 | 53.6% (inactive)
Cc1ccccc1N1C(c2ccccc2)=NNC12C=CC(=O)c1c(O)cccc12 (centres undefined) | 74.4% (inactive)
COc1cc(Nc2ccnc3ccc(Br)cc23)cc(OC)c1OC | 36.6% (inactive)
CN1CCN(Cc2ccc(NC(=O)c3cncc(C#Cc4ccc(N)nc4)c3)cc2C(F)(F)F)CC1 | -11% (active)
COc1ccc(Sc2[nH]c(C=O)c3ccccc23)cc1 | 47.7% (inactive)
COCCOCCOCc1n(Cc2ccc3ccccc3n2)c2ccccc2[n+]1Cc1ccc2ccccc2c1 | -6.91% (active)
COc1ccc(C2C3CCc4ccccc4C3=NN2C(=O)c2cc(OC)c(OC)c(OC)c2)cc1O (centres undefined) | 88% (inactive)
O=c1[nH]cnc2nc[nH]c12 | 121% (inactive)
CC(=O)O[C@H]1[C@H](CC#CC#CC[C@@H]2C[C@]3(C)[C@H]4CC=C5[C@H]6[C@@H](C)[C@H](C)CC[C@]6(C(=O)NCCN(CCN)CCN)CC[C@@]5(C)[C@]4(C)CC[C@H]3C(C)(C)[C@H]2OC(C)=O)C[C@]2(C)[C@H]3CC=C4[C@H]5[C@@H](C)[C@H](C)CC[C@]5(C(=O)NCCN(CCN)CCN)CC[C@@]4(C)[C@]3(C)CC[C@H]2C1(C)C | 89.2% (inactive)

— PubChem BioAssay (NCI)
